Assay in all cases: log2 ratio of Biotin-Ahx-Ub-VS probe labelling (fragment/DMSO); higher = less target engagement (more negative = stronger competition), active = hit call of the paper (q ≤ 0.05, log2 ratio ≤ -1)
Holding throughout (conditions): compound concentration: 200 uM; treatment time: 3 h

Assay [1] deals with T1, USP19 (UniProt O94966).
T1 sequence (whole entry): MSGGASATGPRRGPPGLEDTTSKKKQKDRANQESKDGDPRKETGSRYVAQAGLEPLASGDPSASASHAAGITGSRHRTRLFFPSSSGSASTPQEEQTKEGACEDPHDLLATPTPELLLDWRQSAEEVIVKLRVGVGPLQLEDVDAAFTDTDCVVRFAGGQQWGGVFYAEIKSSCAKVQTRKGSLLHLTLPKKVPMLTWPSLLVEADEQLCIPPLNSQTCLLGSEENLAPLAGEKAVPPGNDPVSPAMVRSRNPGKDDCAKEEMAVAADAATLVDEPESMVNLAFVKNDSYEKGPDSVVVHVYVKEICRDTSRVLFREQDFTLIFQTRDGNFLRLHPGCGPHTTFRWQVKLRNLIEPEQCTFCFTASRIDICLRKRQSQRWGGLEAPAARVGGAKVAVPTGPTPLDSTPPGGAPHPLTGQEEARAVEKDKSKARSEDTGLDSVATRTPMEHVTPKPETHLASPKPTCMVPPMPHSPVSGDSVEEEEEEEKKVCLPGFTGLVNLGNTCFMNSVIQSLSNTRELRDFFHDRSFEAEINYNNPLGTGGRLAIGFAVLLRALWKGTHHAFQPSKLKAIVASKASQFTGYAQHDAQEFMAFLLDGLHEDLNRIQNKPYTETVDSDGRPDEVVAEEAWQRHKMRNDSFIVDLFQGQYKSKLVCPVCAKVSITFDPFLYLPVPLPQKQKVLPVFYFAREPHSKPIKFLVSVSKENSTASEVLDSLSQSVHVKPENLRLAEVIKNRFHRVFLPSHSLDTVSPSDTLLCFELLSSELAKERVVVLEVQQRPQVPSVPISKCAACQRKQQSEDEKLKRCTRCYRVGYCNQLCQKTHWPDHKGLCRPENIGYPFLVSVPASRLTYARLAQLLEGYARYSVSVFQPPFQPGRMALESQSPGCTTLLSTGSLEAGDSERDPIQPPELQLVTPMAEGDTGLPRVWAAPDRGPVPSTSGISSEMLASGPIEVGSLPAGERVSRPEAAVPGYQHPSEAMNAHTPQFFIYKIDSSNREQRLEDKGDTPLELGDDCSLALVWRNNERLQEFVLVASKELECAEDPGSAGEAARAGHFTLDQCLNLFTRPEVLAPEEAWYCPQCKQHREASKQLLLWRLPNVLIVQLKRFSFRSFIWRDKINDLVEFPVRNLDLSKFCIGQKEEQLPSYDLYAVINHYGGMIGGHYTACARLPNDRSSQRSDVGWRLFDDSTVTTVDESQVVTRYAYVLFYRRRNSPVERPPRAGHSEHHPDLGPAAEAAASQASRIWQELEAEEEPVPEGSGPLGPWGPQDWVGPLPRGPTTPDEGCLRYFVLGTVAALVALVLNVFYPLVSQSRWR
The gist of the method: (§1)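 Labelled DUBs from HEK293T lysate were NeutrAvidin-enriched, digested with LysC and trypsin, and run by diaPASEF LC-MS/MS. Before that, each 495 µg sample in Tris/CHAPS/IGEPAL buffer with protease inhibitors was treated in triplicate with fragment at 200 µM or vehicle for 3 h, then with Biotin-Ahx-Ub-VS at 0.5 µM final for 1 h. Values are average log2 ratios of fragment over vehicle by unpaired t-test, based on global-median-normalised Spectronaut label-free quantities from proteins with ≥2 unique peptides.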

Assay [2] deals with T2, USP22 (UniProt Q9UPT9).
T2 sequence (whole entry): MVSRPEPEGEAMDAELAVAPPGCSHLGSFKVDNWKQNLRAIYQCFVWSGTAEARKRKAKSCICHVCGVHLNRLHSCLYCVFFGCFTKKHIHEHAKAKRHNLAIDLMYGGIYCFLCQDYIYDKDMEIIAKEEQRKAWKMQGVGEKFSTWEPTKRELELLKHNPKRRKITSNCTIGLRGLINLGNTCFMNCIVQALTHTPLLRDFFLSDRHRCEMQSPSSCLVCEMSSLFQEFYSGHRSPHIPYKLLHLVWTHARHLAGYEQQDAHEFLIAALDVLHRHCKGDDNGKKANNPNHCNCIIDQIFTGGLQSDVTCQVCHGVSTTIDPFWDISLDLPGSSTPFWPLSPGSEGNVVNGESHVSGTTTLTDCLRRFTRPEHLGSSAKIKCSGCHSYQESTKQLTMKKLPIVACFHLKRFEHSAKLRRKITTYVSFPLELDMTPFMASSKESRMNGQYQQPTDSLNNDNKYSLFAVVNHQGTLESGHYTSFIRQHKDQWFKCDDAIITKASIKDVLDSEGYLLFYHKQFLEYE
An outline of the steps:
as §1

Assay [3] addresses USP24 (UniProt Q9UPU5). The gist of the method: as §1
In assay [4] the target is T3, USP25 (UniProt Q9UHP3).
T3 sequence (whole entry): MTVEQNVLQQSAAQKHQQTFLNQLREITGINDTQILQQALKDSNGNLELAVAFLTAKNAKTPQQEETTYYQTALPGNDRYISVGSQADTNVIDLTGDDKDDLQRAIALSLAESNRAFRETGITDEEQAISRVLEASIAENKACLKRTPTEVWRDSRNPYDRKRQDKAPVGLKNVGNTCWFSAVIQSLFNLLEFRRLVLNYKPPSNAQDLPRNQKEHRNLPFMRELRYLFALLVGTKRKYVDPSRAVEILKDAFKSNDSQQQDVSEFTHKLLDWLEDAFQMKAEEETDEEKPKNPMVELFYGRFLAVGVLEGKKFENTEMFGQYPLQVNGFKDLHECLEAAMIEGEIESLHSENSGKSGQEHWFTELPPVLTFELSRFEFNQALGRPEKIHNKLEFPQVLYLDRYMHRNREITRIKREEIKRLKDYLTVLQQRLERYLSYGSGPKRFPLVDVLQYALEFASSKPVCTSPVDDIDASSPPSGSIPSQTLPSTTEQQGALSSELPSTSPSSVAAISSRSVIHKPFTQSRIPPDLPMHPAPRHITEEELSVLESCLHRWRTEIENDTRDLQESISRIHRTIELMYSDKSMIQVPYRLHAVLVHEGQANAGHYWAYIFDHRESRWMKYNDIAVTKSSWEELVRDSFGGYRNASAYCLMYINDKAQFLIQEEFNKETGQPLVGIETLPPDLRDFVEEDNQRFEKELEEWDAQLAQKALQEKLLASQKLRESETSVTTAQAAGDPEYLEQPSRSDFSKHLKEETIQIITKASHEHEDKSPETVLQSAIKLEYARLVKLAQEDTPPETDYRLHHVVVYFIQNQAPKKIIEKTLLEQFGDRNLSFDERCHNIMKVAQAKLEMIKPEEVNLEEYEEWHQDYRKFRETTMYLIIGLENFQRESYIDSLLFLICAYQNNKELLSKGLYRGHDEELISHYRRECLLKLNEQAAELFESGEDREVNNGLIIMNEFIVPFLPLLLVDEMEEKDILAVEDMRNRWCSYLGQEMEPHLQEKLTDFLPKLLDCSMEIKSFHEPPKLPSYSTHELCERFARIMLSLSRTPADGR
The gist of the method:
as §1

Assay [5] addresses T4, USP28 (UniProt Q96RU2).
T4 sequence (whole entry): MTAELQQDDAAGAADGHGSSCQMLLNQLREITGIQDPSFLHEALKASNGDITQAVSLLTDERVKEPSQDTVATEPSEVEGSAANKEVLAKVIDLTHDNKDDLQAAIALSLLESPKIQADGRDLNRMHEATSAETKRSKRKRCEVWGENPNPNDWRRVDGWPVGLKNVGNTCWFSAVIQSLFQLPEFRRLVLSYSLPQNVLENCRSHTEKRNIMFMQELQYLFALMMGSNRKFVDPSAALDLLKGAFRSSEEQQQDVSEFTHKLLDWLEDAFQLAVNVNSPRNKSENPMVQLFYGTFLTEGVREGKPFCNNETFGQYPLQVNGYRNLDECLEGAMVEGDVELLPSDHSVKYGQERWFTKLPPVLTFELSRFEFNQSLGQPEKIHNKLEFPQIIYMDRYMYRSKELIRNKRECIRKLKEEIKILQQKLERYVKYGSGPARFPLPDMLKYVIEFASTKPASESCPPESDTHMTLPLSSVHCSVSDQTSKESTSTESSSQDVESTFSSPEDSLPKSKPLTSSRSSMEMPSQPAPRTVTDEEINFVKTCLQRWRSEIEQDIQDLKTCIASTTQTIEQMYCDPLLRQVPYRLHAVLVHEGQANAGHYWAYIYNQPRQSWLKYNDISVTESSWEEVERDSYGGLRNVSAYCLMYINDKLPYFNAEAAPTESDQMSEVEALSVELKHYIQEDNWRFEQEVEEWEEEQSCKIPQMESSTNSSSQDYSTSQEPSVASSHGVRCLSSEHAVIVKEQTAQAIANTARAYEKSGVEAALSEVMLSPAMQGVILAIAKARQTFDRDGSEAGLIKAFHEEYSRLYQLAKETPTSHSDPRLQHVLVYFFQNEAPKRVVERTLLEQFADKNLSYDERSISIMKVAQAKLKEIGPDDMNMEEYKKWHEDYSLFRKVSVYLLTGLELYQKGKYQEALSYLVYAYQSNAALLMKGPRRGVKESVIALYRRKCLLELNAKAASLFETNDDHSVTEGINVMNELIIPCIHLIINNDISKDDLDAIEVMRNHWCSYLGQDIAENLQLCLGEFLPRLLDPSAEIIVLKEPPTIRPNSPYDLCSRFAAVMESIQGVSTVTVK
An outline of the steps:
as §1

Unmarked numbers belong to inactive results.

Chain of USP24 (Q9UPU5 whole entry): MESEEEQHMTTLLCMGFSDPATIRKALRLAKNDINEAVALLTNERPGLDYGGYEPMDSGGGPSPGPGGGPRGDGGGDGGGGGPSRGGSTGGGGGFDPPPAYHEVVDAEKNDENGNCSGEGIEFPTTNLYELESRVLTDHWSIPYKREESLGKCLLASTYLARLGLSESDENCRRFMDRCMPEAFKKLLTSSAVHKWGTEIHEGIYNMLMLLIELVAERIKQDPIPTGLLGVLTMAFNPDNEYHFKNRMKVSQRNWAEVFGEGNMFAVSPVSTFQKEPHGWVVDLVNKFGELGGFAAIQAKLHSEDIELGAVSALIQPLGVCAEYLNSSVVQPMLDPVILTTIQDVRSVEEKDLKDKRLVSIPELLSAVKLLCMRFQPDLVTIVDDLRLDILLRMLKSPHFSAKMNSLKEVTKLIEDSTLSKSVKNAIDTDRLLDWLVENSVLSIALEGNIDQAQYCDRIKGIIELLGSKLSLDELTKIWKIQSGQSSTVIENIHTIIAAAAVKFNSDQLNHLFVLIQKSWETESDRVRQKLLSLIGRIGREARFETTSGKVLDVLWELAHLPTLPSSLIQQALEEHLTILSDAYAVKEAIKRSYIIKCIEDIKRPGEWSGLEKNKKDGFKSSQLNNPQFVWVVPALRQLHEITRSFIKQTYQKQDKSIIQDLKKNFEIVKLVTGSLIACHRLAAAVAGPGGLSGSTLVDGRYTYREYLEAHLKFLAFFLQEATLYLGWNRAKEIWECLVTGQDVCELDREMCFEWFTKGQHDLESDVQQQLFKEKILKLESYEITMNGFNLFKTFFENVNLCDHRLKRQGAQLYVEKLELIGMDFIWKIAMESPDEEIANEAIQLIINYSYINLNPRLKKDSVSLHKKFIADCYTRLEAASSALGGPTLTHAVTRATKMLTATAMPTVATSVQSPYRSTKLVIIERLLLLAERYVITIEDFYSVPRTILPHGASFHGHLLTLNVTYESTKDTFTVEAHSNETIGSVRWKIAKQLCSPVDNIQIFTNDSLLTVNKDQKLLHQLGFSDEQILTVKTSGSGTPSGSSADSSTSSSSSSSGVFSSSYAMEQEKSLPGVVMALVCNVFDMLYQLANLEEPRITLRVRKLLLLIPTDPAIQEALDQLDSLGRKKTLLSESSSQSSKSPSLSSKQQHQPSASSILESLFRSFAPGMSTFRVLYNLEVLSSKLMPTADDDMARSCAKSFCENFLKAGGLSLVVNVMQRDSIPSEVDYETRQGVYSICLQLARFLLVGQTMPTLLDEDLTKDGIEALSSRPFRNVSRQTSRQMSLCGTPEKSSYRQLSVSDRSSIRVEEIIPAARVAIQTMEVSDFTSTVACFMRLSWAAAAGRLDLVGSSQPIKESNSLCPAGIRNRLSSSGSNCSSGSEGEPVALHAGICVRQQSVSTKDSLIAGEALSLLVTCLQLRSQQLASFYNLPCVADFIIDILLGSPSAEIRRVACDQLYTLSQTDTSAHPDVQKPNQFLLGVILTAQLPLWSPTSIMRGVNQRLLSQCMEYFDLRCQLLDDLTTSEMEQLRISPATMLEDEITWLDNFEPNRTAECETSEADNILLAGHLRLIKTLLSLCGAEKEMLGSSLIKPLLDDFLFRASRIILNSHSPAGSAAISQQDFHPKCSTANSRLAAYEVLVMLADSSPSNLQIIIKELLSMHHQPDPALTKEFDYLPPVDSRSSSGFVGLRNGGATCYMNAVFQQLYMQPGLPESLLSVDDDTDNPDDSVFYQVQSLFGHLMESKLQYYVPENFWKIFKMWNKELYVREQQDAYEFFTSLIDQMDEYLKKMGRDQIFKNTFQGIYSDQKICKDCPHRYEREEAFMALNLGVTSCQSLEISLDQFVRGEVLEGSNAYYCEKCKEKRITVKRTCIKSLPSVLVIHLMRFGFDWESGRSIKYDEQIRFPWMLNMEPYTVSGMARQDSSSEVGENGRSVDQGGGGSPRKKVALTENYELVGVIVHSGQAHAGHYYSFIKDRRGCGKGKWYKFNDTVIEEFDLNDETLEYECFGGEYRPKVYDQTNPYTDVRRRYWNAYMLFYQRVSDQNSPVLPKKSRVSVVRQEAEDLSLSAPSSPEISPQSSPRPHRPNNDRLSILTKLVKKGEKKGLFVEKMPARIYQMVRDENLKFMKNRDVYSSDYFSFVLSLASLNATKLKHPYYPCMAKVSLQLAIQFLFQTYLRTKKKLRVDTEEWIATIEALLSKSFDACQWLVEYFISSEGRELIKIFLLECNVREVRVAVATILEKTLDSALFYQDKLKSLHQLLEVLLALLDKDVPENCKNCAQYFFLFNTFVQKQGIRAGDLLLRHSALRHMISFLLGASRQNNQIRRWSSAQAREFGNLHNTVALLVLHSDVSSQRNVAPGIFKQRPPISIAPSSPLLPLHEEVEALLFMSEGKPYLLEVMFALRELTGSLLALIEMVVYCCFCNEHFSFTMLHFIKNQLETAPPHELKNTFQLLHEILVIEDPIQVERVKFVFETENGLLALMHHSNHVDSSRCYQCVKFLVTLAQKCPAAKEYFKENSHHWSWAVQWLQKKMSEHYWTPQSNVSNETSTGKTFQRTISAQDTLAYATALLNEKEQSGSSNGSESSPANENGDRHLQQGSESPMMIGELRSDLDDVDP

For the molecule `CS(=O)(=O)c1ccc(NC(=O)CCl)cc1`, the “log2 ratio of Biotin-Ahx-Ub-VS probe labelling” value in assay [1] is -0.223; in assay [2], 0.107; in assay [3], -0.247; in assay [4], -1.74 (active); in assay [5], -1.38 (active).

These data come from the supplement of paper PMC11732987, “Enantioselective OTUD7B fragment discovery through chemoproteomics screening and high-throughput optimisation” (Communications Chemistry, 2025).
